SMILES strings stand for the structures. Among all 310,000 compounds or so, about 14,000 (4.5%) showed an effect of 50% or more. The effect is printed as a negative number. Only a selection was taken, and strong results are over-represented in it overall.
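Note: peak tail current of the secondary pulse compared with the same well before compound.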

human ether-à-go-go-related gene (hERG) potassium channel, sequence (Q12809 whole entry, looked up): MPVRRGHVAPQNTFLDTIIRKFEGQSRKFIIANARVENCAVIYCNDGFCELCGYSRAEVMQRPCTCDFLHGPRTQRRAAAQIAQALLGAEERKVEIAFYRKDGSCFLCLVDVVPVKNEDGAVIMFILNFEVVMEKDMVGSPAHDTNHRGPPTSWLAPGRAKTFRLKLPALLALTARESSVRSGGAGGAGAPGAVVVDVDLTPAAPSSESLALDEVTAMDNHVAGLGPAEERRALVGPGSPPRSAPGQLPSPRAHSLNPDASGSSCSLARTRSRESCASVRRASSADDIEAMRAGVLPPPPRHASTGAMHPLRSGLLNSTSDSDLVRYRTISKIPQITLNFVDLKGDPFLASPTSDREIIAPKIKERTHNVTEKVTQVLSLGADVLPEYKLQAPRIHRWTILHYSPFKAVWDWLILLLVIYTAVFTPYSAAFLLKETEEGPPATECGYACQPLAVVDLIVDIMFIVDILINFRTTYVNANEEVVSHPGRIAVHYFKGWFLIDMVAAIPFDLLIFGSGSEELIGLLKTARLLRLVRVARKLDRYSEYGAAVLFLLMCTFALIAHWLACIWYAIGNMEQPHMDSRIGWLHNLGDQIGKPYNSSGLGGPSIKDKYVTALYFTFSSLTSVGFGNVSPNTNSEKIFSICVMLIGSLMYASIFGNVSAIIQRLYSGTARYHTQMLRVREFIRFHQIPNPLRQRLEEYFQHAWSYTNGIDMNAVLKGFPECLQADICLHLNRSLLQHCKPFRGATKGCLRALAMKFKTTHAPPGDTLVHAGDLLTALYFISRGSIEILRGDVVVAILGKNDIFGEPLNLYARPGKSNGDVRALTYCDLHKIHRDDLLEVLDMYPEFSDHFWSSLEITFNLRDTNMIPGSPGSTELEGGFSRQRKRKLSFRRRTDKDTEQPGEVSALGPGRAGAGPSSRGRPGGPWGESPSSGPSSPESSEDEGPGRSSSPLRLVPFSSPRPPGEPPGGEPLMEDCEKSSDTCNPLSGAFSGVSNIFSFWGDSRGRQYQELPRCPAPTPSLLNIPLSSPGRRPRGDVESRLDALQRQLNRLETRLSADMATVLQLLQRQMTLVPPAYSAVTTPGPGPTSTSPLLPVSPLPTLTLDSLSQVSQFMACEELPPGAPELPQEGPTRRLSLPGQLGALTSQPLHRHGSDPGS

The test concerns the target human ether-à-go-go-related gene (hERG) potassium channel (human, UniProt Q12809). Put plainly: primary screen, population patch clamp on CHO cells stably expressing hERG; higher = less effect of the substance.
Consider `CCOC(=O)c1csc(NC(=O)c2ccc(S(=O)(=O)N(C)C)cc2)n1`, for which the “hERG current change (%, negative = inhibition) at 10uM” value is -20.9%.
`CCOC(=O)c1c(-n2c(C)cc(/C=C3/C(=O)NC(=O)N(CC)C3=O)c2C)sc2c1CCCC2`: the “hERG current change (%, negative = inhibition) at 10uM” value is reported as 2.36%.
For the compound `CC(C#N)Sc1nnc(-c2ccccc2F)n1C1CC1` (stereo not drawn), the “hERG current change (%, negative = inhibition) at 10uM” value is listed as 18.2%.
As to `O=C(Nc1ccc(-c2nnn(CC(=O)N3CCN(C(=O)c4ccco4)CC3)n2)cc1)c1ccccc1F`, the “hERG current change (%, negative = inhibition) at 10uM” value is -53.2%.
As for `CN(C)CCCNCCCNC(=O)/C=N/O`, the figure is 10.2%; as for `CC1=NN(c2ccccc2)C(=O)/C1=C/c1ccc[nH]1`, -7.74%; as for `O=C(COc1ccc(Cl)cc1)N1CCN(Cc2ccc([N+](=O)[O-])cc2)CC1.O=C(O)C(=O)O`, -74.2%.
In the case of `Cc1c(C(=O)N2CCC3(CC2)CC(=O)c2ccccc2O3)cccc1[N+](=O)[O-]`, the “hERG current change (%, negative = inhibition) at 10uM” value is listed as -83.2%.
As for `COc1ccc(C(C)=O)cc1COC(=O)CNC(=O)c1ccc(Cl)cc1`, the figure is -4.06%.
The figure for `Cc1cc([N+](=O)[O-])nn1CC(=O)Nc1sc2c(c1C(N)=O)CCCC2` is 7.62%; for `Cc1occc1-c1nnc(SCC(=O)N2CCCCC2)o1` it is -8.31%; for `O=c1c(NCCc2ccc(Cl)cc2)c(-c2ccccc2)c1=O` it is 5.81%.
With `CCn1c(COc2ccccc2OC)nc2ccccc21`, the “hERG current change (%, negative = inhibition) at 10uM” value is listed as 2.28%.
Turning to `O=C(/C=C/c1ccc(F)cc1)NC(=S)N1C[C@H]2C[C@H](C1)c1cccc(=O)n1C2`, the “hERG current change (%, negative = inhibition) at 10uM” value is listed as -22.9%.
As for `Cc1cc(OCC(=O)N2CCN(c3ccccn3)CC2)cc(C)c1Br`, the figure is -32.3%; as for `COc1ccc(S(=O)(=O)c2ccc(OC)c(OC)c2)cc1OC`, -12.2%; as for `CCc1ccc(-c2csc3ncn(Cc4ccc(C(=O)O)cc4)c(=O)c23)cc1`, 4.9%.
As for `Cc1nc2cc(NC(=O)c3ccc(Br)s3)ccc2s1`, the figure is 20%; as for `COc1cc(CNc2ccc(N3CCOCC3)c(C(=O)O)c2)ccc1OCC(N)=O`, -6.95%.
As for `CCCOc1ccc(NC2=CC(=O)CC(C)(C)C2)cc1`, the figure is 1.89%; as for `COc1ccc(/C=C/c2nc(-c3ccccc3O)n[nH]2)cc1OC`, 12.1%.
For `CCCOc1ccc(Cn2c(C)nc([N+](=O)[O-])c2SCC(O)COC)cc1[N+](=O)[O-]` (stereo not drawn), the “hERG current change (%, negative = inhibition) at 10uM” value was -66%.
Take `COc1ccc(-n2c(SCC3CNC(=O)O3)nnc2-c2ccc(Cl)cc2)cc1` (stereo not drawn): the “hERG current change (%, negative = inhibition) at 10uM” value is -54.8%.
The figure for `O=C(N/N=C/c1cccc(O)c1)C(=O)N1CCCCCC1` is 24.6%.
The figure for `FC(F)(F)c1ccc(N2CCOCC2)c(Nc2nc3ccccc3n3cnnc23)c1` is 7.53%.
As for `CN1CCN(c2c(N)c(=O)oc3ccccc23)CC1`, the figure is -45.2%; as for `CCc1cc(OCCCCNCc2ccccc2)ccc1Cl.O=C(O)C(=O)O`, -25.6%.
Take `C=C1C(=O)C=C2CN(C(=O)c3ccccc3)[C@@](Cc3ccc(F)cc3)(C(=O)OC)[C@@H]12`: the “hERG current change (%, negative = inhibition) at 10uM” value is -3.22%.
As for `COc1cc(Cc2ccc(N)c(OC)c2)ccc1N`, the figure is 11.1%.
As for `CCOC(=O)N1CCN(c2ccc(C(=O)CC)cc2F)CC1`, the figure is -9.37%; as for `COC(=O)c1ccccc1NC(=S)NC(NC(=O)COc1ccccc1)C(Cl)(Cl)Cl` (stereo not drawn), 7.66%; as for `CCOc1ccc2nc(N3CCC(C(=O)N4CCN(C5CCCCC5)CC4)CC3)sc2c1`, -46.1%.
On to `CCOc1ccc(NC(=O)CN(C)C(=O)c2cc(C)nc3ccccc23)cc1OCC`, for which the “hERG current change (%, negative = inhibition) at 10uM” value is -16.2%.
Take `COc1ccc(N2CCN(CCCNC(=O)C3(S(=O)(=O)c4ccc(Cl)cc4)CC3)CC2)cc1`: the “hERG current change (%, negative = inhibition) at 10uM” value is reported as -61.5%.
`COc1ccc(-c2cc(C)no2)cc1S(=O)(=O)N1CCN(c2ccc([N+](=O)[O-])cc2)CC1`: the “hERG current change (%, negative = inhibition) at 10uM” value was -76.2%.
As for `COc1ccc(CCn2c(=N)c(C(=O)NCC3CCCO3)cc3c(=O)n4cccc(C)c4nc32)cc1` (stereo not drawn), the figure is -79.7%; as for `COc1ccccc1NS(=O)(=O)/C=C/c1ccccc1`, -16.8%.
Consider `Cc1oc(-c2ccc(Cl)cc2)nc1CS(=O)CC(=O)NCc1ccco1` (stereo not drawn), for which the “hERG current change (%, negative = inhibition) at 10uM” value was -35.6%.
The figure for `CCOCCCNC(=S)N1CCCN(c2nc3cc(C)cc(C)c3cc2C#N)CC1` is -55.6%.
On to `Cc1cccc(CCN2C(N(C)C)=NC[C@@H]2CC(C)C)c1`, for which the “hERG current change (%, negative = inhibition) at 10uM” value was determined as -18.1%.
The figure for `CCN(CC)C(=O)Oc1ccc(Br)cc1C(=O)Nc1ccc(F)c(Cl)c1` is 2.76%.
As to `CC(C)C(c1nnnn1Cc1ccc(F)cc1)N1CCN(C2CCCCC2)CC1` (stereo not drawn), the “hERG current change (%, negative = inhibition) at 10uM” value was -61.3%.

The values are drawn from paper PMC4336329 (PLoS ONE, 2015).
